# Reference: the supplement of paper PMC10849652
# The full data set covers some 7,900 targets. This sample favours those with a hit. About 0.6% of all pairs of compound and target were hits. Values without a mark were called inactive.
# Tests used:
# Assay in all cases: log2 fold change, soluble protein after heating vs DMSO (PISA); higher = thermal stabilisation; K562 cells, 10 uM, 30 min; active = over 0.2 and 3.5 SD of the protein, either way, in both replicates (recomputed)
# [1] = compound: CC[C@@H]1C(=O)N(C)c2cnc(Nc3ccc(C(=O)NC4CCN(C)CC4)cc3OC)nc2N1C1CCCC1
# How it was run: (§1)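 Quantification of soluble protein used TMTpro 16plex LC-MS/MS, with channel sums equalised. Samples were the supernatant after 21,000xg for 90 min of pooled aliquots from K562 cells (2×10^6 cells/mL) treated with 10 μM compound for 30 min, heated for 3 min over 48°C-58°C, and extracted in PBS with 0.5% NP-40 at 4°C. Values, from duplicates, describe thermal stability against control samples on a log2 fold-change scale.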
# [2] = compound: CC[C@@H]1C(=O)N(C)c2cnc(Nc3ccc(C(=O)N[C@H]4CC[C@H](N5CCN(CC6CC6)CC5)CC4)cc3OC)nc2N1C(C)C [volasertib]
# How it was run: as §1
# [3] = compound: CC[C@H](C)N1C=C(C2=C(C=C(C=C21)C3=CN=C(C=C3)N4CCNCC4)C(=O)NCC5=C(C=C(NC5=O)C)C)C
# How it was run: as §1
# [4] = compound: CC[C@H](C)[C@@H](C(=O)N[C@@H]([C@@H](C)O)C(=O)N[C@@H](CC(C)C)C(=O)[C@]1(CO1)C)NC(=O)[C@H]([C@@H](C)CC)N(C)C(=O)C [epoxomicin]
# How it was run: as §1
# [5] = compound: CCn1c(C(=O)N(C2CC2)C2CC2)cc2c3c(ncn3C)c(Nc3cc(C)n(C)n3)nc21
# How it was run: as §1
# [6] = compound: CCn1cc(-c2ccnc3[nH]c(-c4cccc(CN(C)C)c4)cc23)c(-c2ccc(NC(=O)N(C)C)cc2)n1
# How it was run: as §1
# [7] = compound: CN(C)CC(=O)Nc1ccc2[nH]c(=O)c3ccccc3c2c1
# How it was run: as §1
# [8] = compound: CN(CCOC1=CC=C(C=C1)C[C@H]2C(=O)NC(=O)S2)C3=CC=CC=N3 (racemic) [rosiglitazone]
# How it was run: as §1
# [9] = compound: CN1C2=C(C3=C1C(=O)N(N=C3)CC4=CC(=CC=C4)N)SC(=C2)S(=O)C
# How it was run: as §1
# [10] = compound: CN1CCC(CNc2ccc3ncc(-c4cccc(OC(F)(F)F)c4)n3n2)CC1
# How it was run: as §1
# Sequence of UniProt Q9NR12 (Q9NR12 whole entry, looked up): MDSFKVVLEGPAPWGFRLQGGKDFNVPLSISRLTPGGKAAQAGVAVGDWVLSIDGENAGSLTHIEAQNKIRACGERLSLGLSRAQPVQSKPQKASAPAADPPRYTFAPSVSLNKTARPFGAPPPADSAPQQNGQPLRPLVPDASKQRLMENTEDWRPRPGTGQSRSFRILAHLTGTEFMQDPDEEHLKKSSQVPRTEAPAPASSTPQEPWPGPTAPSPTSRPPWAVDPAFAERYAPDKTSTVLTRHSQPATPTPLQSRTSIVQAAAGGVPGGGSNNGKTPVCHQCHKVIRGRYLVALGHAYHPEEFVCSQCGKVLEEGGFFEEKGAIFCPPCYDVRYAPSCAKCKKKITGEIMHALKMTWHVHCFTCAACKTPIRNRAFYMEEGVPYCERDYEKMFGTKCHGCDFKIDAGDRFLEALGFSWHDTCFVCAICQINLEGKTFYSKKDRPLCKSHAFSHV
# Sequence of UniProt P62136 (P62136 whole entry, looked up): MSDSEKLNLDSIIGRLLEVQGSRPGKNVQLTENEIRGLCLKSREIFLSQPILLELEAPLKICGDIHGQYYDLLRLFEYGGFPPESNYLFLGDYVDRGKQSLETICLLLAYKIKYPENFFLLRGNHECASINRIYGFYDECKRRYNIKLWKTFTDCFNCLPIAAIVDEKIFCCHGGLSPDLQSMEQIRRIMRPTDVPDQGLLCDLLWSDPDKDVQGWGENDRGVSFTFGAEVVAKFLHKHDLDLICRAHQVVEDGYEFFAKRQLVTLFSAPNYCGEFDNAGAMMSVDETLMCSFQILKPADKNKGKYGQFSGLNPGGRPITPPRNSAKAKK
# Sequence of UniProt P25788 (P25788 whole entry, looked up): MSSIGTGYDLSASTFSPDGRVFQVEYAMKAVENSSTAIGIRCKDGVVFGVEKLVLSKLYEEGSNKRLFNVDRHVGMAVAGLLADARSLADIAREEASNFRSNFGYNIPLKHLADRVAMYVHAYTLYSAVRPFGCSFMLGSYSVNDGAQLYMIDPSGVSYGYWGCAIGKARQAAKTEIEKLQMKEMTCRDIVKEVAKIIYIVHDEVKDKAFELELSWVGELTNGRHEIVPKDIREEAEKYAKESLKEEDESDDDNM
# Sequence of UniProt Q8IZL8 (Q8IZL8 whole entry, looked up): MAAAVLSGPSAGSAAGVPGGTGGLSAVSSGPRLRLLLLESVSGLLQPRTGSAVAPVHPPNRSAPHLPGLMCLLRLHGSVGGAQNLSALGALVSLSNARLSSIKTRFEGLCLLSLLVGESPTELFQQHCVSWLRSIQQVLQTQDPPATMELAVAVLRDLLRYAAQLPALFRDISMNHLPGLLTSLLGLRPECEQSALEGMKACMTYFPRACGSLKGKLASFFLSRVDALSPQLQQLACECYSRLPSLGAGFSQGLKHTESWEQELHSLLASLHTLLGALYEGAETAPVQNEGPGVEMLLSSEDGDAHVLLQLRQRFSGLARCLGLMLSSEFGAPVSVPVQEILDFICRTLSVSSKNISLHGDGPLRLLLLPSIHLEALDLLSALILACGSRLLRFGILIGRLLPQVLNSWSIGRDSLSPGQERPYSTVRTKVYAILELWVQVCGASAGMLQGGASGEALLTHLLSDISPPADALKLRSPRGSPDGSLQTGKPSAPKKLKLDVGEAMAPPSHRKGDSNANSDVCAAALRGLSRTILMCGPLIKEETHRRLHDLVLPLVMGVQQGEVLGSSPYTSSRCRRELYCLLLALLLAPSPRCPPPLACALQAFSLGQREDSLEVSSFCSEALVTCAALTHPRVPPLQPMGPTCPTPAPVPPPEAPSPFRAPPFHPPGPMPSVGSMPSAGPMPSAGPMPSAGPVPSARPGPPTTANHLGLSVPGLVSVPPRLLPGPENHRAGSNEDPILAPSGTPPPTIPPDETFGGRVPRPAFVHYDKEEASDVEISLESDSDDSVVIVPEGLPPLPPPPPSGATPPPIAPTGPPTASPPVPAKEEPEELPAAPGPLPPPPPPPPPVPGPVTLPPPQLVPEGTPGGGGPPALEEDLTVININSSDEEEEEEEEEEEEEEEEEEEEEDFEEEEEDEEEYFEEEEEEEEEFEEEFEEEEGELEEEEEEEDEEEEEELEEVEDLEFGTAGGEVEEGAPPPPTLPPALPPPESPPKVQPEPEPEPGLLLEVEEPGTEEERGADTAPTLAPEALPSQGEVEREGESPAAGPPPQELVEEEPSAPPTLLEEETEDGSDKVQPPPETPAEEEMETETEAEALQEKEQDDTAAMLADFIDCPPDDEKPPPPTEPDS
# Sequence of UniProt Q13362 (Q13362 whole entry, looked up): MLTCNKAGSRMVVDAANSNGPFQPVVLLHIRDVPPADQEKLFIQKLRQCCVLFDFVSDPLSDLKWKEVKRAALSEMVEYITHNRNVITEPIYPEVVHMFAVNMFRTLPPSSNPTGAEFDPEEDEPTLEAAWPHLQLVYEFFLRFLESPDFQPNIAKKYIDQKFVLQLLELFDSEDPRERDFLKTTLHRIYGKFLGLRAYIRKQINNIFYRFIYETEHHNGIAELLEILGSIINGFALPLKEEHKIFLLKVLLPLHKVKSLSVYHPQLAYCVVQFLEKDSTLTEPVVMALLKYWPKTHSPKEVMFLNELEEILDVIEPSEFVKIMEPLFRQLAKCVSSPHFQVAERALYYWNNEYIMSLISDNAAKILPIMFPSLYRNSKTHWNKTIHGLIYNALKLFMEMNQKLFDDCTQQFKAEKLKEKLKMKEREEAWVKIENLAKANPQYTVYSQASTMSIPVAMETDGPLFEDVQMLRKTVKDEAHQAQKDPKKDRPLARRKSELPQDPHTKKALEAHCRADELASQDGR
# Sequence of UniProt Q15366 (Q15366 whole entry, looked up): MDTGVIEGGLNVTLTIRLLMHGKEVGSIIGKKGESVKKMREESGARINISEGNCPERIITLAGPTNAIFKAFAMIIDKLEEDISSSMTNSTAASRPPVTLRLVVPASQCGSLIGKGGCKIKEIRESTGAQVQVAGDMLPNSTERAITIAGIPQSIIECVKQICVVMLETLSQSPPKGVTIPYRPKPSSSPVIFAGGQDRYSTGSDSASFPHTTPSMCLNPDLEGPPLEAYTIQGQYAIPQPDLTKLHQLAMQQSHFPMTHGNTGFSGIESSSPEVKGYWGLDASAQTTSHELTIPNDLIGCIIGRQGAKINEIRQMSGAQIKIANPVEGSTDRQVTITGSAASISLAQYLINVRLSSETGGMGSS
# Sequence of UniProt O60925 (O60925 whole entry, looked up): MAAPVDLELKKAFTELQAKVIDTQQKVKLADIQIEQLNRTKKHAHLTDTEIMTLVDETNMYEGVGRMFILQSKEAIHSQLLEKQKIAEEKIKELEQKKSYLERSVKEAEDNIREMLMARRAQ
# Sequence of UniProt P43686 (P43686 whole entry, looked up): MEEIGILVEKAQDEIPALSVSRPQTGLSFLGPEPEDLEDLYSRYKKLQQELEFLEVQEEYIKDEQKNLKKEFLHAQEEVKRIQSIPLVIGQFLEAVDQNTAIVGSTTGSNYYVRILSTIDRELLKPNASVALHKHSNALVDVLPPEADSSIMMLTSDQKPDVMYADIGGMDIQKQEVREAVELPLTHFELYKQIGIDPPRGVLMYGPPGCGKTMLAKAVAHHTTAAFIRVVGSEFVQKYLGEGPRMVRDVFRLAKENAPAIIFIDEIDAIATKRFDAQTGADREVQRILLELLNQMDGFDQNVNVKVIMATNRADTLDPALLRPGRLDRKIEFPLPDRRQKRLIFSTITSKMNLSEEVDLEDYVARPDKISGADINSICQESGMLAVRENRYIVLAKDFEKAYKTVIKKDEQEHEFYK
# Sequence of UniProt O43242 (O43242 whole entry, looked up): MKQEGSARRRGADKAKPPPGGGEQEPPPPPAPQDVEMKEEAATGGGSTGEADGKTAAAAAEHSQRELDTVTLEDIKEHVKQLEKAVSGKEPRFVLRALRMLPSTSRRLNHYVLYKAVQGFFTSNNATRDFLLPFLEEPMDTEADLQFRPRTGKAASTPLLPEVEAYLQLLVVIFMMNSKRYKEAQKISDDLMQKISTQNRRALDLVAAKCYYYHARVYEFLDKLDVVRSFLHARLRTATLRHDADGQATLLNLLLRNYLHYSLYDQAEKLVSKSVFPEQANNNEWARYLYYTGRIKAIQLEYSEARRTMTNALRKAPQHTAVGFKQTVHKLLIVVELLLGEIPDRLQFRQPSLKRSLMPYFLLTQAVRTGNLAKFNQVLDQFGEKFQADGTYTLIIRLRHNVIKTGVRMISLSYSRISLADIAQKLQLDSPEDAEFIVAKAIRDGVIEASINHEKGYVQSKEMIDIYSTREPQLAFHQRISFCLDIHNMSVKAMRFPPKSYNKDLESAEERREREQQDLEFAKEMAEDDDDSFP
Target,log2 fold change [1],log2 fold change [2],log2 fold change [3],log2 fold change [4],log2 fold change [5],log2 fold change [6],log2 fold change [7],log2 fold change [8],log2 fold change [9],log2 fold change [10]
PSMC4 (UniProt P43686),0.033,0.2,-0.021,-0.379 (active),-0.02,0.086,-0.033,-0.021,0.033,0.06
PSMA3 (UniProt P25788),0.067,0.134,-0.025,-0.169,0.043,0.002,-0.003,-0.039,-0.027,0.046
PPP1CA (UniProt P62136),-0.014,-0.061,0.003,0.02,0.011,-0.041,-0.033,0.015,-0.077,0.011
PRMT7 (UniProt Q9NVM4),-0.074,-0.461 (active),0.04,-0.036,-0.042,-0.077,0.032,0.082,0.022,-0.176
PCBP2 isoform 3 (UniProt Q15366),-0.069,-0.263 (active),0.071,0.013,-0.036,-0.003,0.043,0.062,-0.001,-0.081
PCBP2 (UniProt F8VRH0),-0.005,-0.051,0.165,-0.252,0.043,-0.201,0.139,-0.042,-0.306,-0.149
PSMD3 (UniProt O43242),0.039,0.133,0,-0.337 (active),0.01,0.02,-0.01,-0.01,0.027,0.067
PPP2R5C isoform 5 (UniProt Q13362),-0.12,-0.429 (active),0.019,0.06,-0.086,-0.009,-0.023,0.021,-0.027,-0.203
PRKCA (UniProt P17252),0.073,-0.179,0.025,-0.018,-0.029,0,0.017,0.032,-0.15,-0.29
PDE2A (UniProt O00408),-0.031,-0.107,0.016,-0.087,0.061,-0.082,0.027,-0.004,0,-0.091
PDLIM7 (UniProt Q9NR12),-0.084,-0.24 (active),0.012,0.013,-0.053,-0.064,0.039,0.039,0.023,-0.021
PFDN1 (UniProt O60925),0.044,-0.009,-0.004,0.183,0.02,-0.019,0,0.003,-0.119,0.113
POLR2D (UniProt O15514),0.206,0.135,-0.017,0.17,0.11,0.043,-0.02,-0.02,-0.101,0.056
PELP1 (UniProt Q8IZL8),0.056,0.017,-0.002,-0.004,-0.01,0.047,-0.009,0.017,0.006,0.021
PRPF4B (UniProt Q13523),0.025,-0.17,0.027,-0.174,-0.005,0.104,-0.049,0.011,0.081,0.019
